Bioassay records as filed in PubChem.
Rows were chosen to be rich in hits. Some 4.4% of all compounds tested hit in one or more screens of this group.
PfHsp90 yeast 2 – growth inhibition of yeast expressing Plasmodium Hsp90 | inhibition, % at 9.4 µM | S. cerevisiae expressing PfHsp90, BacTiter-Glo ATP, 48 h; yeast lacking PDR1 and PDR3 efflux regulators | 0.32% of 310,000 active;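 active = every replicate shows inhibition above about 80%, whatever the replicate mean, limit read from the data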
Mot1-301 SUMO – blocks SUMOylation pathway, rescuing yeast Mot1-301 growth; S. cerevisiae Mot1-301 growth rescue, ATP luminescence, 38.5C; percent above DMSO median, 100 means doubled; growth rescue, % at 18.8 µM; 1% of 320,000 active; AID 2716;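 active = every valid replicate shows activation above 250% relative to neutral control wells; inactive = the rest, any valid replicate at or below 250%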
tim23-1 inh – tim23-1 yeast growth inhibition. S. cerevisiae tim23-1 growth, BacTiter-Glo luminescence, 24 h. inhibition, % at 20 µM. 1.3% of 330,000 active;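 active = growth inhibition of the mutant yeast at or above 50%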;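 also: temperature-sensitive mutant grown at 25 °C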
TIM10 inh – growth inhibitors of TIM10 yeast strain; S. cerevisiae TIM10 strain growth, BacTiter-Glo luminescence, 24 h; 1.4% of 330,000 active; inhibition, % at 10 µM; AID 463195;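 active = inhibition of 40% or more at the single tested concentration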;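 also: wild-type TIM10 isogenic control strain grown at permissive 25 °C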
tim10-1 inh – tim10-1 yeast growth inhibition. S. cerevisiae tim10-1 ts strain growth, BacTiter-Glo, 24 h. inhibition, % at 20 µM. 2.2% of 330,000 active. AID 463190;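 active = inhibition of at least 40%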;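 also: mutant grown at 25 °C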
tim23-1 confirm – tim23-1 yeast growth inhibition, confirmed; 83% of 4,400 active; shares compounds with tim23-1 inh; S. cerevisiae tim23-1 growth, BacTiter-Glo luminescence, 24 h; AID 463218; inhibition, % at 20 µM;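 active = inhibition above about 39% in either of two replicate wells at 20 µM, limit read from the data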;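 also: temperature-sensitive tim23-1 mutant grown at 25 °C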
Large screens that a line does not name were inactive (follow-up assays come after a bar, where shown).

O=C(COC(=O)c1ccc(Cl)cc1)NCC1CCCCC1	none (no result: PfHsp90 yeast 2)
O=[N+]([O-])c1ccc(CNc2ccc(F)cc2)s1	tim23-1 inh 51 | tim23-1 confirm 46
COc1cccc(Nc2nc(-c3ccc(O)cc3)cs2)c1	tim23-1 inh 54 (no result: PfHsp90 yeast 2) | tim23-1 confirm 53
CC(OC(=O)CSc1ccc([N+](=O)[O-])cc1)C(=O)NCc1ccccc1 (stereo unspecified)	none
O=C(Nc1ccc2nc(-c3ccc(Br)o3)[nH]c2c1)c1ccco1	tim23-1 inh 57 | tim23-1 confirm 66
Cc1ccc(S(=O)(=O)O/N=C2\CCCc3ccccc32)cc1	none
COC(=O)[C@@]12CCCCN1[C@H](c1ccc(-c3ccccc3)c(OC)c1)[C@H]1C(=O)N(C)C(=O)[C@H]12	none
Cc1ccc2c(c1)COc1c3ccc(C(=O)NC(C)C)cc3nn1-2	tim23-1 inh 51 | tim23-1 confirm 48
Cc1cc(C)c(S(=O)(=O)c2cccc(Br)c2C)c(=O)[nH]1	none
O=S(=O)(c1ccc(Br)s1)N1CCN(c2ccccn2)CC1	tim23-1 inh 57 | tim23-1 confirm inactive
CN(c1ccc(C(=O)Nc2ccc(CC#N)cc2)cc1)S(C)(=O)=O	tim23-1 inh 94 | tim23-1 confirm inactive
CCCSC1=C(C#N)C(c2ccccc2C)CC(=O)N1 (stereo unspecified)	tim23-1 inh 51 (no result: PfHsp90 yeast 2) | tim23-1 confirm 44
O=C(c1ccc(-c2nc3ccccc3s2)s1)N1CCOCC1	tim23-1 inh 53 (no result: PfHsp90 yeast 2) | tim23-1 confirm 44
O=C(CCCN1C(=O)/C(=C/c2ccccc2Cl)SC1=S)N1CCCC1	tim23-1 inh 51 | tim23-1 confirm 56
COc1ccc(S(=O)(=O)N2CCOC23CCN(S(=O)(=O)c2cc(F)ccc2F)CC3)cc1	tim23-1 inh 53 | tim23-1 confirm inactive
CC(C)CN1C(=O)c2ccc(NC(=O)c3ccccc3F)cc2C1=O	none (no result: Mot1-301 SUMO)
N#Cc1ccc(-c2nc3cc(Cl)ccc3c(=O)n2O)cc1	tim23-1 inh 50 | tim23-1 confirm 56
CCn1cc(Br)c(C(=O)Nc2cccc(Cl)c2)n1	tim23-1 inh 58.9 | tim23-1 confirm 51.9
COc1ccc(NCc2ccc([N+](=O)[O-])s2)cc1	tim23-1 inh 58 | tim23-1 confirm 69
Cc1ccc(C(=O)CCC(=O)NNC(=O)c2ccccc2O)cc1	none
CSCCC(NC(=O)c1ccccc1)C(=O)N1CCN(C(=O)c2ccccc2)CC1 (stereo unspecified)	none
COc1ccc(/C=C(\C#N)c2nc3ccccc3[nH]2)cc1O	tim23-1 inh 51 (no result: Mot1-301 SUMO) | tim23-1 confirm 43
COc1cccc(NC(=O)COc2coc(CN3CCc4ccccc4C3)cc2=O)c1	none
CCC(=O)OCC(=O)[C@@]1(OC(=O)CC)[C@@H](C)C[C@H]2[C@@H]3CCC4=CC(=O)C=C[C@]4(C)[C@@]3(Cl)[C@@H](O)C[C@@]21C	tim23-1 inh 54.9 | tim23-1 confirm 40.0
COc1ccccc1/C=C/C(=O)NC(=S)NC(C)C	tim23-1 inh 59 | tim23-1 confirm 41
CCOC(=O)c1c(C=O)c2sc(C)cc2n1C	tim23-1 inh 53 | tim23-1 confirm 45
CCOC(=O)[C@H]1[C@H]2COc3cc(OC)ccc3[C@@H]2N2C(=O)N(c3cccc(Cl)c3)C(=O)[C@@]12C	none
CN(CC(=O)Nc1ccccc1Br)CC(=O)Nc1ccccc1C(F)(F)F	none
O=C(COC(=O)c1nc(Cl)c(Cl)c(Cl)c1Cl)NCc1ccccc1	tim23-1 inh 59.4 (no result: PfHsp90 yeast 2, Mot1-301 SUMO) | tim23-1 confirm 58.5
O=C(/C(=C/O)N=Nc1ccccc1)c1ccncc1	tim23-1 inh 56 (no result: PfHsp90 yeast 2) | tim23-1 confirm inactive
CC1CCCC(C)N1C(=O)CN1C(=O)NC2(CCOc3ccccc32)C1=O (stereo unspecified)	none (no result: PfHsp90 yeast 2, Mot1-301 SUMO)
O=C(NCc1n[nH]c(=S)n1-c1cccc(C(F)(F)F)c1)c1ccc(S(=O)(=O)N2CCCCC2)cc1	none
Cc1ccc(Nc2nc(Cl)c(C=O)s2)cc1Cl	tim23-1 inh 67 | tim23-1 confirm 71
O=[N+]([O-])c1ccc2c(c1N1CCCCC1)=NC1(CCCCC1)[N+]=2[O-]	tim23-1 inh 53.6 | tim23-1 confirm 41.5
CC(C)Cn1c(N)c(C(=O)CSc2nnc(C3CC3)n2C2CC2)c(=O)n(C)c1=O	none (no result: Mot1-301 SUMO)
COc1ccc(-c2noc(C(C)NC(=O)c3ccco3)n2)cc1OC (stereo unspecified)	none
Cc1ccc(Nc2nc3ccccc3c(=O)s2)cc1C	none
CCOC(=O)N1CCN(c2cc(C)c(C(C)=O)cc2F)CC1	none (no result: PfHsp90 yeast 2)
Cc1ccc2nc(C)cc(C(=O)N/N=C/c3ccncc3)c2c1	none
Cc1cccc(C(=O)NNC(=O)c2c(O)c3ccccc3n(C)c2=O)c1	tim23-1 inh 66.6 | tim23-1 confirm inactive
O=C(c1ccccc1)C1CCN(C(=O)c2c(F)cccc2F)CC1	none
Cn1c(=O)c2[nH]c(CCNC(=O)c3ccccc3)nc2n(C)c1=O	none (no result: Mot1-301 SUMO, tim23-1 inh, TIM10 inh, tim10-1 inh)
Cc1ccc(C(=O)N/N=C/c2ccc(-c3ccc(Br)cc3[N+](=O)[O-])o2)o1	tim23-1 inh 50 | tim23-1 confirm 67
CCCn1c(-c2cccs2)nc2nc3ccccc3nc21	tim23-1 inh 54 | tim23-1 confirm 40
O=C(N/N=C\c1ccc(-c2ccccc2[N+](=O)[O-])o1)C1COc2cc3ccccc3cc2O1 (stereo unspecified)	tim23-1 inh 57.9 | tim23-1 confirm 53.0
O=C(NN1C(=O)c2cc(Br)ccc2NC1c1cc(Br)cc(Br)c1O)c1ccncc1 (stereo unspecified)	tim23-1 inh 68 | tim23-1 confirm 74
COc1ccc(N2CCOCC2)c(NC(=O)c2ccc(Br)o2)c1	tim23-1 inh 52 | tim23-1 confirm 39
Cc1cc(S(=O)(=O)N2CCCC(C)C2)ccc1-n1cnnn1 (stereo unspecified)	none
COc1ccc(N2CCN(C(=O)COC(=O)c3ccc(OC(F)F)cc3)CC2)cc1	none (no result: PfHsp90 yeast 2)
CC(=O)c1ccc(OCC(=O)OCc2cc(-c3ccco3)on2)cc1	none
Cc1ncsc1C(=O)Nc1cccc(C(F)(F)F)c1	none
CC(C)c1ccc(NC(=O)CCc2ccccc2)cc1	none
COc1ccc(C(=O)CC(=O)Nc2ccc([N+](=O)[O-])cc2)cc1	tim23-1 inh 63.7 | tim23-1 confirm 73.7
O=c1oc(-c2cccs2)nc2ccc(Br)cc12	tim23-1 inh 67.0 | tim23-1 confirm inactive
COc1cccc(C(=O)NC(=S)N2c3ccccc3CC2C)c1OC (stereo unspecified)	tim23-1 inh 51.0 | tim23-1 confirm 54.5
COc1ccc(Cl)cc1C(=O)N1CCN(Cc2ccc3c(c2)OCO3)CC1	none
Cc1cc(C)c2oc(-c3cccc(N)c3)nc2c1	tim23-1 inh 64 | tim23-1 confirm 60
O=C(CSCc1ccc(F)cc1)Nc1nc2c(s1)CCCC2	tim23-1 inh 56.3 | tim23-1 confirm 41.4
COc1ccc(-c2cccc(C3CC=CC4C3C(=O)N(Cc3ccccc3)C4c3ccc4ccccc4c3)c2)cc1 (stereo unspecified)	none (no result: PfHsp90 yeast 2)
